A short description of experiment [1]: ATG_PBREM_CIS: Attagene CIS-FACTORIAL HepG2 Assay for human Phenobarbital-responsive Enhancer Module (PBREM) (AID 2282955). To be noted: HepG2 PBREM cis-reporter, Attagene multiplexed transcription; actives raise or lower the signal. Put shortly:
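Endogenous transcription factors in human liver HepG2 cells drive a PBREM cis-element reporter, whose transcript level after 24 h treatment is quantified by RT-PCR with capillary electrophoresis; activity fitted in both directions against DMSO.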

The target in experiment [2] is Paired box protein Pax-6 (Homo sapiens) (UniProt P26367). The experiment is described as follows: ATG_Pax6_CIS: Attagene CIS-FACTORIAL HepG2 Assay for human Paired Box 6 (PAX6) (AID 2282956). The settings on record: HepG2 CIS-FACTORIAL PAX6 reporter transcription, RNA readout; actives raise or lower the signal. Put shortly: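 Transient MRTU transfection of HepG2 → compound exposure 24 h → TriZol RNA, oligo(dT) RT → PCR, 6-FAM primer extension, HpaI cut → capillary electrophoresis; activity fitted both directions against DMSO.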
Paired box protein Pax-6 (Homo sapiens), sequence (P26367 whole entry, looked up): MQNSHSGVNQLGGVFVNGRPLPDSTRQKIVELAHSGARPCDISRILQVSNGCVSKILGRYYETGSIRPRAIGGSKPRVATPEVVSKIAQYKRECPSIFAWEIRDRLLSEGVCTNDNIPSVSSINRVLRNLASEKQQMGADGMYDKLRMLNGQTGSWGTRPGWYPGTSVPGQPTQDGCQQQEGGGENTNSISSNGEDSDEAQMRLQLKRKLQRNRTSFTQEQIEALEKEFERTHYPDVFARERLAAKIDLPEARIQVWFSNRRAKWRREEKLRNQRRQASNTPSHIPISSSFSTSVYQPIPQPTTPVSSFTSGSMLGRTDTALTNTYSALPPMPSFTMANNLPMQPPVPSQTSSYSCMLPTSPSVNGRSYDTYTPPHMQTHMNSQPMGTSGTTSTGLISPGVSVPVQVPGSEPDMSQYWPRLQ

The nature of experiment [3]: ATG_PXRE_CIS: Attagene CIS-FACTORIAL HepG2 Assay for human Pregnane X Receptor Element (PXRE) (AID 2282957). To be noted: HepG2 Attagene CIS-FACTORIAL PXRE reporter, mRNA; actives raise or lower the signal. The essentials: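 Cells: HepG2, transiently transfected reporter units under cis promoter control. Exposure: 24 h. Detection: reporter mRNA via RT-PCR/CE fluorescence; bidirectional fitting, DMSO-referenced.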

Experiment [4] can be described thus: ATG_PPRE_CIS: Attagene CIS-FACTORIAL HepG2 Assay for human Peroxisome Proliferator-activated Response Element (PPRE) (AID 2282958). The settings on record: HepG2 PPRE cis-element reporter, Attagene transcription factor profiling; actives raise or lower the signal. Put shortly: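 HepG2, transient MRTU transfection (cis promoter elements, endogenous TFs). 24 h dosing. RNA → oligo(dT) RT → PCR → 6-FAM primer extension → HpaI digest → CE. Bidirectional fit vs DMSO.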

Experiment [5] is described as follows: ATG_RORE_CIS: Attagene CIS-FACTORIAL HepG2 Assay for human RAR-related Orphan Receptor Element (RORE) (AID 2282959). The settings on record: HepG2 Attagene cis-factorial RORE reporter, mRNA; actives raise or lower the signal. Put shortly: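 Transient MRTU transfection of human HepG2 liver cells (FuGene 6); 24 h compound exposure; TriZol RNA, oligo(dT) RT, PCR, FAM labeling, HpaI cut, CE fragment analysis. DMSO = negative control/baseline.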

Experiment [6] is described as follows: ATG_Sox_CIS: Attagene CIS-FACTORIAL HepG2 Assay for human SRY-box transcription factor (SOX) (AID 2282960). The settings on record: HepG2 Attagene cis-factorial SOX reporter, mRNA; actives raise or lower the signal. The essentials:
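Endogenous factor activity in human liver HepG2 cells carrying transfected cis-regulated reporter units. RNA taken 24 h post-dose, reverse-transcribed, PCR-amplified and sized by capillary electrophoresis. Gain or loss of signal fitted relative to DMSO.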

Experiment [7] deals with Transcription factor Sp1 (Homo sapiens) (UniProt P08047). As to the kind of experiment: ATG_Sp1_CIS: Attagene CIS-FACTORIAL HepG2 Assay for human Specificity Protein 1 (Sp1) (AID 2282961). The settings on record: HepG2 Sp1 cis-reporter transcription, actives raise or lower the signal. Put shortly:
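Transient MRTU-transfected HepG2, 24 h compound exposure. Total RNA → oligo(dT) RT → PCR of reporter → 6-FAM primer extension → HpaI digest → CE. Endpoint fitted both directions vs DMSO.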

The target in experiment [8] is Signal transducer and activator of transcription 3 (Homo sapiens) (UniProt P40763). As to the kind of experiment: ATG_STAT3_CIS: Attagene CIS-FACTORIAL HepG2 Assay for human Signal Transducer and Activator of Transcription 3 (STAT3) (AID 2282963). To be noted: HepG2, Attagene cis-factorial STAT3 reporter transcription; actives raise or lower the signal. The essentials:
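Transcript-level reporter assay. HepG2 transient MRTU transfection, 24 h exposure, fluorescence detection after RT-PCR and CE; DMSO baseline.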

A short description of experiment [9]: ATG_TA_CIS: Attagene CIS-FACTORIAL HepG2 Assay for human TA Basal Promoter (AID 2282964). To be noted: HepG2 Attagene CIS-factorial TA basal promoter reporter; actives raise or lower the signal. Put shortly:
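Background internal-marker endpoint from a 52-component HepG2 cis-reporter panel. Cells treated 24 h; reporter transcripts quantified via RT-PCR and CE fluorescence against DMSO baseline.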

Experiment [10] can be described thus: ATG_TCF_b_cat_CIS: Attagene CIS-FACTORIAL HepG2 Assay for human T-Cell-Factor with beta-catenin (TCF/b-cat) (AID 2282965). The settings on record: HepG2 TCF/beta-catenin cis-reporter transcription, actives raise or lower the signal. Put shortly: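 HepG2 cells transiently transfected with multiple cis-promoter-regulated reporter transcription units, so endogenous transcription factor activity is measured. Reporter mRNA read 24 hours after dosing by RT-PCR, fluorescent labelling and capillary electrophoresis; bidirectional fitting against DMSO.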

Experiment [11] is described as follows: ATG_TAL_CIS: Attagene CIS-FACTORIAL HepG2 Assay for human TAL Basal Promoter (AID 2282966).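 Also: background control endpoint measuring basal TAL promoter reporter mRNA not a specific factor.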 To be noted: HepG2 Attagene cis-factorial TAL promoter reporter; actives raise or lower the signal. The essentials: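 RT-PCR plus capillary electrophoresis quantifies reporter mRNA induction in transiently transfected HepG2 cells after 24 h chemical treatment. DMSO serves as negative control and baseline for bidirectional fitting.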

A short description of experiment [12]: ATG_TGFb_CIS: Attagene CIS-FACTORIAL HepG2 Assay for human Transforming Growth Factor (TGF) (AID 2282967). The settings on record: HepG2 Attagene CIS TGFb reporter, mRNA transcription; actives raise or lower the signal. Put shortly: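 Liver HepG2 line, cis-factorial reporter panel, 24 h dosing. Quantitation: RT-PCR products labeled with 6-FAM, cut with HpaI, resolved by capillary electrophoresis; DMSO-referenced bidirectional analysis.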

Experiment [13] in a line: ATG_VDRE_CIS: Attagene CIS-FACTORIAL HepG2 Assay for human Vitamin D Receptor Element (VDRE) (AID 2282968). To be noted: HepG2 VDRE cis-reporter transcription, actives raise or lower the signal. Put shortly: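 RT-PCR/CE readout of reporter mRNA; HepG2, transient transfection, 24 h dosing; DMSO baseline; bidirectional analysis.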
Experiment [14] deals with Estrogen receptor (Homo sapiens) (UniProt P03372). As to the kind of experiment: ATG_ERa_TRANS: Attagene TRANS-FACTORIAL HepG2 Assay for human Estrogen Receptor alpha (ERa) (AID 2282970; active = hit-call score of the fitted dose curve at least 0.9, where 1 is the maximum). To be noted: HepG2 Attagene TRANS ERa GAL4 reporter, mRNA. Put shortly: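 Cells: HepG2, transiently transfected. Construct: GAL4-UAS reporter units regulated by exogenous NR-Gal4 chimeras. Time: 24 h. Detection: reporter mRNA by RT-PCR, capillary electrophoresis, fluorescence. Baseline: DMSO, upward fitting.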
Estrogen receptor (Homo sapiens), sequence (P03372 whole entry, looked up, the tested form may be a part): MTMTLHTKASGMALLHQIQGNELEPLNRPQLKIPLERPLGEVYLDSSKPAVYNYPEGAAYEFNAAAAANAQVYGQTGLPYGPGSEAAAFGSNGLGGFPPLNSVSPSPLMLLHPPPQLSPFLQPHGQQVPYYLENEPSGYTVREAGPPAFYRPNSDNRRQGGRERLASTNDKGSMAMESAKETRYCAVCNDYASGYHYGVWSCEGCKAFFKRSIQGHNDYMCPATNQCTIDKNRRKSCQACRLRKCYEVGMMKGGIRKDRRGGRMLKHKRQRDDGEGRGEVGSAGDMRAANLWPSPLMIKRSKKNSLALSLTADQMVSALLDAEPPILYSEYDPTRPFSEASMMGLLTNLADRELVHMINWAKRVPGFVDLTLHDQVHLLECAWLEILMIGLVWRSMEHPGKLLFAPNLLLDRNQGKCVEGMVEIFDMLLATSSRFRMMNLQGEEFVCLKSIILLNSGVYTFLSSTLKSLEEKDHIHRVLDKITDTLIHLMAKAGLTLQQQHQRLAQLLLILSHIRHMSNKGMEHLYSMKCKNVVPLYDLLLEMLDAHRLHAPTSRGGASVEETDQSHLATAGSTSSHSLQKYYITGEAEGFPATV

Experiment [15] has as its target X-box-binding protein 1 (Homo sapiens) (UniProt P17861). The experiment is described as follows: ATG_Xbp1_CIS: Attagene CIS-FACTORIAL HepG2 Assay for human X-box Binding Protein 1 (XBP1) (AID 2282972). The settings on record: HepG2 XBP1 cis-element reporter, Attagene multiplex; actives raise or lower the signal. The essentials:
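HepG2, transient MRTU transfection (cis-promoter driven), 24 h compound exposure. Total RNA → oligo(dT) RT → PCR → 6-FAM labeling → HpaI cut → CE. Bidirectional fit vs DMSO.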

Experiment [16] addresses Nuclear receptor subfamily 1 group I member 3 (Homo sapiens) (UniProt Q14994). The experiment is described as follows: ATG_CAR_TRANS: Attagene TRANS-FACTORIAL HepG2 Assay for human Constitutive Androstane Receptor (CAR) (AID 2282969; active = hit-call score of the fitted dose curve at least 0.9, where 1 is the maximum;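 also: activators raise reporter mRNA above DMSO so AC50 marks induction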). To be noted: HepG2 Attagene TRANS-FACTORIAL CAR reporter. The essentials: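 HepG2 cells transiently transfected with multiplexed GAL4-UAS reporter units expressing chimeric NR-Gal4 proteins; compound exposure 24 h. Reporter mRNA measured by RT-PCR, 6-FAM labelling, HpaI digestion and capillary electrophoresis; gain-of-signal fitted against DMSO baseline.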

Experiment [17] can be described thus: ATG_M_19_TRANS: Attagene TRANS-FACTORIAL HepG2 Assay for M19 Transcription Factor (Internal Marker) (AID 2282974; active = hit-call score of the fitted dose curve at least 0.9, where 1 is the maximum). To be noted: HepG2 Attagene TRANS-FACTORIAL M19 internal marker reporter. The essentials:
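Fluorescence of 6-FAM-labelled reporter cDNA fragments, separated by capillary electrophoresis, served as the readout. These derived from HepG2 cells carrying transfected GAL4-UAS reporter units after 24 h dosing, with DMSO as negative control.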

Experiment [18] addresses Androgen receptor (Homo sapiens) (UniProt P10275). The experiment is described as follows: ATG_AR_TRANS: Attagene TRANS-FACTORIAL HepG2 Assay for human Androgen Receptor (AR) (AID 2282973; active = hit-call score of the fitted dose curve at least 0.9, where 1 is the maximum). The settings on record: HepG2 Attagene TRANS-FACTORIAL AR reporter transcription. The essentials: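 Transcriptional activity of an exogenous AR–Gal4 fusion read as GAL4-UAS reporter transcript levels in transfected human HepG2 cells after 24 h dosing. Detection via RT-PCR, 6-FAM labelling, HpaI digest and capillary electrophoresis; increase over DMSO baseline.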

Molecules are shown by their SMILES. Results filed as inconclusive are left out. Active and inactive are the calls of the source. The calls were made as follows, unless noted: active = hit-call score of the fitted dose curve at least 0.9, where 1 is the maximum; inactive = score below 0.9.

Broadly, the AC50 is the concentration at which the activity in the assay is half-maximal.

Signal transducer and activator of transcription 3 (Homo sapiens), sequence (P40763 whole entry, looked up): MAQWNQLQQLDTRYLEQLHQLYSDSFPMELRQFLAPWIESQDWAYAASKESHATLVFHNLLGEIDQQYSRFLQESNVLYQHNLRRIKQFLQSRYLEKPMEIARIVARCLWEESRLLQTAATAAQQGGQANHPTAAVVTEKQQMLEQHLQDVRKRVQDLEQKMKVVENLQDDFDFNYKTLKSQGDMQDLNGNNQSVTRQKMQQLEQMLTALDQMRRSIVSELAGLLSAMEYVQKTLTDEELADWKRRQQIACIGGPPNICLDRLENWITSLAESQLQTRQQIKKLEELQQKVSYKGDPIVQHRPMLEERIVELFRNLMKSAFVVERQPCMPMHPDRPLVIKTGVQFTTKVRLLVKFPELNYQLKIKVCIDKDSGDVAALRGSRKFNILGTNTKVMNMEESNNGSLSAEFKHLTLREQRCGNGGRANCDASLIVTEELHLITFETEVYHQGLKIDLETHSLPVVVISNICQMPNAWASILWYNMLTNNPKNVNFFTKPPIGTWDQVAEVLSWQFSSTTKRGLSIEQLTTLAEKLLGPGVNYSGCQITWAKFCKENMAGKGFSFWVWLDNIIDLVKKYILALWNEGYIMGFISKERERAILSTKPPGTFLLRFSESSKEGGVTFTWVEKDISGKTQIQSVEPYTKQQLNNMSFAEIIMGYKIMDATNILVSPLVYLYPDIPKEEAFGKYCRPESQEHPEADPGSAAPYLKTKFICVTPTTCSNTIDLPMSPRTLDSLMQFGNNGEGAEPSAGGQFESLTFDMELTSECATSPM
X-box-binding protein 1 (Homo sapiens), sequence (P17861 whole entry, looked up): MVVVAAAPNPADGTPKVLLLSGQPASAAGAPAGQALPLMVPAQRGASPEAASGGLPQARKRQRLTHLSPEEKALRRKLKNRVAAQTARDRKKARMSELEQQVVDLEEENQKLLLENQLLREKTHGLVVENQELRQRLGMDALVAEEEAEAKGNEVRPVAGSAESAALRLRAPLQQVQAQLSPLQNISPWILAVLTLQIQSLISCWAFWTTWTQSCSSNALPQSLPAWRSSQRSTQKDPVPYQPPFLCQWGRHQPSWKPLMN
Transcription factor Sp1 (Homo sapiens), sequence (P08047 whole entry, looked up): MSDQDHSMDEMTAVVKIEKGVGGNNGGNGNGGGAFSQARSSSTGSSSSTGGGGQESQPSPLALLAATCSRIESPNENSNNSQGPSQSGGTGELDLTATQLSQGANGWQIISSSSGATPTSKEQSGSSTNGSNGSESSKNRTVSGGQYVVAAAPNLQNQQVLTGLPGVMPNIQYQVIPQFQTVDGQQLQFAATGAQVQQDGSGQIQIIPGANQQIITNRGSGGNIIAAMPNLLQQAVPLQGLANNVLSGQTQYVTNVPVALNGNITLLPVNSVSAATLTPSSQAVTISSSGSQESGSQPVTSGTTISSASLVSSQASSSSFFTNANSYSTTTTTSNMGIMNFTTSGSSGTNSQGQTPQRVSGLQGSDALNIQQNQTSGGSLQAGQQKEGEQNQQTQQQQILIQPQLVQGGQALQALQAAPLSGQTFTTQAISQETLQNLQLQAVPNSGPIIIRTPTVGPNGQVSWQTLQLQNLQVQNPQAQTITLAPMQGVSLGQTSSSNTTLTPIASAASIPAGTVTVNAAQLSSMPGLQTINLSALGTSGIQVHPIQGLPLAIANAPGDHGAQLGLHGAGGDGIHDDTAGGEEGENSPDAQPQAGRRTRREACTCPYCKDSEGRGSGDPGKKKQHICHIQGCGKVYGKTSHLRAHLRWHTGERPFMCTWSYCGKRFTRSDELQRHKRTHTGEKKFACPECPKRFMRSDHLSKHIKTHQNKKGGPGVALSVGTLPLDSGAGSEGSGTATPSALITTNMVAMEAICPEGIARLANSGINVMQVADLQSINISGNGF
Androgen receptor (Homo sapiens), sequence (P10275 whole entry, looked up, the tested form may be a part): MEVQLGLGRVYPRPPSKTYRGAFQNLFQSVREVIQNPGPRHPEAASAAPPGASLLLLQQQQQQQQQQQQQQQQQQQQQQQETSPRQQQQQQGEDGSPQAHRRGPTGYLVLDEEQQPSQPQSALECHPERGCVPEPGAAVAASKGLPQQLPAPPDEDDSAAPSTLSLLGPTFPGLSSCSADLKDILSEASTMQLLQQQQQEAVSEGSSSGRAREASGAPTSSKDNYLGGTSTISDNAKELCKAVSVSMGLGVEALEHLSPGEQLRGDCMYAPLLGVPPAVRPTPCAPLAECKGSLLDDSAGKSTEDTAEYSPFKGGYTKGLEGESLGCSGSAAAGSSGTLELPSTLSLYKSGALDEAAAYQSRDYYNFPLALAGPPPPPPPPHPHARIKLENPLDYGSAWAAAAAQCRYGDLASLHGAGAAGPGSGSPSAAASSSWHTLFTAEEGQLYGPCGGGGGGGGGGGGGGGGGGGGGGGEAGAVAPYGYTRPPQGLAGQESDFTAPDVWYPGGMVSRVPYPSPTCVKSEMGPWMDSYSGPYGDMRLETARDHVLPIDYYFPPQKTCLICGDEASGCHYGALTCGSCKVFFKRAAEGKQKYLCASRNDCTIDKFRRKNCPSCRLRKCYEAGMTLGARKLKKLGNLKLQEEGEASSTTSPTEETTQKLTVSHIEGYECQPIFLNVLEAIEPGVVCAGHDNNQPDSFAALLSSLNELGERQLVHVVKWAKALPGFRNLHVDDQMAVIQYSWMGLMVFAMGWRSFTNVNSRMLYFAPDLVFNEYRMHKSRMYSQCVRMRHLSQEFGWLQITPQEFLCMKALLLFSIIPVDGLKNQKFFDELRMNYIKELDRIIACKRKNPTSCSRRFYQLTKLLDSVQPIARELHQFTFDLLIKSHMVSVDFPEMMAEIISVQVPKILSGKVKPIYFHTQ
Nuclear receptor subfamily 1 group I member 3 (Homo sapiens), sequence (Q14994 whole entry, looked up, the tested form may be a part): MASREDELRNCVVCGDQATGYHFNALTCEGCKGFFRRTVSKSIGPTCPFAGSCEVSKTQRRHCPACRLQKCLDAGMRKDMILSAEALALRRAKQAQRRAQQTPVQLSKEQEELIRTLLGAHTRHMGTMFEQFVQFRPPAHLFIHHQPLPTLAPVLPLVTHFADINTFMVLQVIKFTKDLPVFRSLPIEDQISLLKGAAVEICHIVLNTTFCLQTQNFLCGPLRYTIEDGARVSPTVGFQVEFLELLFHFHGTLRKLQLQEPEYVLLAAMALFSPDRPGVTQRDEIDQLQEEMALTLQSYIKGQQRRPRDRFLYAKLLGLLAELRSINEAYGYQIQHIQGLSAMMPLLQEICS

With `O=C(O)COc1nc(Cl)c(Cl)cc1Cl`, the outcome in experiment [1], in experiment [2], in [5], in experiment [6], in [7] and in experiment [8] was inactive. Further, the compound was classed as inactive in experiment [9], in experiment [10], in [11], in [12], in experiment [13] and in [14]. Further, the outcome in experiment [15] was inactive. Further, the values for the concentration at half-maximal activity (AC50) in [3] and in experiment [4] were 59.9 µM (active) and 50 µM (active), respectively.

For the compound `Fc1ccc(Oc2ccnc3cc(Cl)cc(Cl)c23)cc1`, the result in [1], in experiment [2], in experiment [3], in experiment [5], in [6] and in experiment [7] was inactive. Besides, the result in experiment [8], in experiment [9], in [10], in experiment [11], in experiment [12] and in experiment [13] was inactive. The outcome in experiment [16], in [14], in experiment [15] and in [17] was inactive. For the same compound, the concentration at half-maximal activity (AC50) in [4] is 2.17 µM (active).

On to `Cc1ccc(-c2c(Cl)nc(C#N)n2S(=O)(=O)N(C)C)cc1`, for which the AC50 in [1] was 11.9 µM (active); in [3], 3.08 µM (active); in [4] it was 11.9 µM (active); in experiment [5], 16.3 µM (active); in experiment [7] it was 11.9 µM (active); in experiment [13] it was 11.9 µM (active). In experiment [15], the AC50 was 8.26 µM (active). Besides, the result in experiment [2], in experiment [6], in [8], in experiment [9], in experiment [10] and in experiment [11] was inactive. Also, the compound was called inactive in experiment [12], in experiment [14] and in experiment [18].

For the compound `CN(C)C(=S)SSC(=S)N(C)C`, the outcome in experiment [1], in experiment [2], in [3], in experiment [4], in experiment [5] and in experiment [6] was inactive. The call in experiment [7], in experiment [8], in experiment [9], in [10], in experiment [11] and in experiment [12] was inactive. Besides, the call in [13], in experiment [14], in experiment [15], in experiment [18] and in experiment [17] was inactive.

The values are drawn from PubChem BioAssay (EPA / NIEHS).
